HT1080 IDH1KD tx: HT-1080 IDH1 knockdown cell toxicity (counter line); AID 686971; Potency, µM (top dose mostly 46.1 µM), actives largely listed as cytotoxic; actives 2% (n = 360,000); HT-1080 IDH1 knockdown viability, ATP luminescence, 48 h
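Luminescent ATP read-out (CellTiter-Glo, 10 min at room temperature) after 48 h compound exposure at 37 °C gave viability of IDH1-knockdown HT-1080 cells. Activity was normalised to DMSO and cell-free wells, then fitted as concentration-response curves.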
DT40 TDP1 CPT: DT40-hTDP1 cell growth loss with CPT; AID 686979; actives 12% (n = 420,000); Potency, µM (highest dose often 46.2 µM), actives largely listed as inhibitors; chicken DT40 Tdp1-/-;hTDP1 cells + 20 nM CPT, ATP luminescence, 48 h; also: nearly all actives have a fitted effect of over 55% in size
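Chicken DT40 Tdp1-/- cells complemented with human TDP1, 400 cells/well, exposed to compounds plus 20 nM camptothecin for at least 48 h at 37 C; viability read as ATP content by CellTiter-Glo luminescence.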
TDP1 cell noCPT: qHTS for Inhibitors of human tyrosyl-DNA phosphodiesterase 1 (TDP1): qHTS in cells in absence of CPT. DT40 Tdp1-/- hTDP1 cells, no CPT, ATP luminescence, 48 h. Potency, µM (top dose mostly 46.2 µM), actives largely listed as inhibitors. actives 15% (n = 420,000). AID 686978, 2013; also: nearly all actives have a fitted effect of over 55% in size
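Growth kinetics read by CellTiter-Glo luminescence after ≥48 hr at 37 °C. Cells: DT40 Tdp1-/- stably carrying human TDP1, 400 per well, compound exposure in the absence of CPT (DMSO vehicle).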
12-LOX inh: blocks human arachidonate 12S-lipoxygenase; P18054; purified 12hLO, xylenol orange hydroperoxide absorbance; Potency, µM (titrated, usually from 108 µM), actives largely listed as inhibitors; actives 1.1% (n = 580,000)
Target sequence (P18054 whole entry, looked up): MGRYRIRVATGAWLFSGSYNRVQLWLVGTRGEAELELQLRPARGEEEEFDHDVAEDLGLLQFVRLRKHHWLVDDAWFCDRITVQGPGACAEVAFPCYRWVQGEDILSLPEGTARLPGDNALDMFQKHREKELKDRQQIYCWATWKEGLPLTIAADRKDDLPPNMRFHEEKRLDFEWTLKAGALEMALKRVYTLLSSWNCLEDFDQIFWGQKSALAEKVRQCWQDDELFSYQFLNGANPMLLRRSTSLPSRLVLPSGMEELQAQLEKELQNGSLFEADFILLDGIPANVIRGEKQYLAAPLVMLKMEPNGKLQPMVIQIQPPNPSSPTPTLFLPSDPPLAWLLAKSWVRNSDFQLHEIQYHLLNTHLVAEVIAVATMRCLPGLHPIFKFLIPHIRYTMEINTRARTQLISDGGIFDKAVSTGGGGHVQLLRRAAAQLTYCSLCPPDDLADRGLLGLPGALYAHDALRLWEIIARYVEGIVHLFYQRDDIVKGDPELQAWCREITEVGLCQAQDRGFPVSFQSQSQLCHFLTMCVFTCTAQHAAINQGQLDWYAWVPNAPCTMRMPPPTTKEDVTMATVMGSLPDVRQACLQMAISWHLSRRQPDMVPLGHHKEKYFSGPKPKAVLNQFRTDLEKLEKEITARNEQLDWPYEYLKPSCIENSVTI
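Hydroperoxide product was detected by ferrous iron/xylenol orange as the 573 to 405 nm absorbance ratio. Arachidonic acid at 40 uM (final) was turned over for 30 min at room temperature by 150 nM human 12hLO, pH 7.0 Hepes buffer, after 15 min compound preincubation.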
IL-1B inflam inh: blocks inflammasome-driven IL-1 beta release; THP-1 LPS/ATP IL-1B secretion, AlphaLISA, 16 h; stronger effect = lower value; activity change, % at 57.5 µM; actives 4.7% (n = 360,000); AID 743279; in the data active = activity change below about -50%; inconclusive = mostly about -30% to -49%
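Secreted IL-1B measured by AlphaLISA bead assay after 16 h compound exposure of THP-1 cells; compounds (final up to 57.5 uM) added 1 h before LPS (250 ng/mL) and ATP (1.25 mM) stimulation; lower signal means less secretion.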
HT1080NT lethal: kills 2HG-producing HT-1080-NT fibrosarcoma cells; HT-1080-NT fibrosarcoma viability, CellTiter-Glo ATP luminescence, 48 h; Potency, µM (doses to about 46.1 µM), most hits filed as cytotoxic; actives 1.6% (n = 360,000); AID 686970;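 also: NT is the 2HG producing partner of a matched IDH1 knockdown line; nearly all actives have a fitted effect of over 55% in size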
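Read-out is CellTiter-Glo luminescence after 10 minutes at room temperature, following 48 hours' compound treatment of HT-1080-NT cells (750 cells/well, RPMI, 5% FBS, 37 degrees C).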
Numbers stand for hits; i = inactive; ? = inconclusive; nt = not tested or not shown. This excerpt belongs to a sample that is enriched for hits. Unless noted, calls follow the shape of the dose curve; as a rule, active = well fitted curve in the direction sought with a large enough effect; inconclusive = small, poorly fitted or top-dose-only effect, or another doubt; inactive = no such curve, though single readings can be large; an effect the other way counts as inactive or inconclusive.

SMILES	HT1080 IDH1KD tx	DT40 TDP1 CPT	TDP1 cell noCPT	12-LOX inh	IL-1B inflam inh	HT1080NT lethal
COc1ccccc1-c1ccc2c(c1)C(C)(Cc1ccccc1C#N)C(=O)N2 (configuration not stated)	i	21µM	?	i	i	i
O=C(CCCc1cccs1)Nc1nc(-c2ccc(F)cc2)cs1	i	?	8.2µM	i	i	i
COc1cc(NC(=O)C2CCN(c3nc4ccccc4nc3C(F)(F)F)CC2)cc(OC)c1	nt	16.4µM	25.9µM	i	nt	nt
Cc1ccccc1C1(O)c2ccccc2-c2ccccc21	i	23µM	15µM	i	i	i
Cc1cc(NC(=O)CSc2nc(C(C)C)nc3sc(C)c(C)c23)no1	i	i	i	i	i	i
CN(C)C(=O)c1cccc(-c2cnc3c(NC=O)cc(-c4ccccc4Cl)cn23)c1	?	2.6µM	5.2µM	i	-53	i
O=C(NNC(=O)c1ccc(Cl)cc1Cl)c1cnccn1	?	?	26µM	i	i	i
COc1cccc(C(=O)Nc2cccc(OCc3cc(=O)n4c5c(sc4n3)CCCC5)c2)c1	nt	i	i	i	nt	nt
COc1ccc(NC(=O)c2ccc3c(=O)n4nc(Nc5cc(C)ccc5C)sc4nc3c2)cc1	nt	6.51µM	5.8µM	?	nt	nt
CCN(CC)C(=O)COC(=O)c1cc(-c2ccco2)nc2ccccc12	i	?	?	?	i	i
CCOC(=O)c1c(C)[nH]c(C(=O)C(C)OC(=O)c2cccc(OCc3c(C)noc3C)c2)c1C (configuration not stated)	?	21µM	18µM	i	?	i
Cc1ccc(S(=O)(=O)N2CCN(CC(=O)N3CCCC3)CC2)c(C)c1	i	i	i	i	i	i
OCCN1CCN(CC#CCn2c3ccccc3c3ccccc32)CC1	?	?	?	?	i	20.6µM
CCOc1cccc(C(=O)Nc2cccc(-c3nc4ncccc4o3)c2C)c1	i	i	?	i	-63.3	i
CC(C(=O)N(C)C1CCCCC1)N(C)CC(=O)Nc1ccc(Cl)cc1 (configuration not stated)	nt	nt	nt	i	nt	nt
CCCCCn1c(COc2ccccc2Cl)n[nH]c1=S	nt	nt	nt	28µM	nt	nt
CC(C)(C)c1ccc(OCCCNC2CCCC2)cc1	?	?	29.1µM	?	-66.6	?
Cc1ccc(NS(=O)(=O)c2cccc(C(=O)NCC(c3cccs3)N(C)C)c2)cc1 (configuration not stated)	?	16µM	?	?	i	?
CNc1n[nH]c(=S)s1	i	i	i	22.4µM	i	i
CC(C)Oc1ccc(C(=O)NC2(C(F)(F)F)NC(=O)N(CCCc3ccccc3)C2=O)cc1 (configuration not stated)	?	?	?	i	-63.9	i
Cc1oc(-c2cccc(Cl)c2)nc1CSc1nc2ncccc2[nH]1	nt	?	20.6µM	i	nt	nt
Cc1ccc(S(=O)(=O)Oc2ccccc2)cc1	i	i	i	?	i	i
COc1ccc(CC2C(=O)Nc3ccc(Br)cc32)c(OC)c1 (configuration not stated)	nt	nt	nt	i	nt	nt
COc1cccc(CCC(=O)N2[C@@H]3CC[C@H]2CC(NC(=O)c2ccc(F)cc2)C3)c1 (some centres not stated)	nt	nt	nt	i	nt	nt
O=C(c1ccco1)N1CCN(c2ncnc3c2oc2ccccc23)CC1	i	21µM	13µM	i	i	i
SMILES	HT1080 IDH1KD tx	DT40 TDP1 CPT	TDP1 cell noCPT	12-LOX inh	IL-1B inflam inh	HT1080NT lethal
CS(=O)(=O)c1ccc(C(=O)OCC(=O)N2CCOCC2)cc1[N+](=O)[O-]	nt	nt	nt	i	nt	nt
COc1cccc(CNC(=O)Cn2ccn3nc(-c4ccccc4)c(CO)c3c2=O)c1	nt	nt	nt	i	nt	nt
Cc1cccc(OCC(O)CN2CCc3ccccc3C2)c1 (configuration not stated)	i	?	?	i	i	i
COc1ccccc1C(=O)NNC(=O)c1ccccc1Br	i	i	i	i	i	i
COCCN(CC(N)=O)S(=O)(=O)c1ccc(F)cc1Cl	nt	nt	nt	i	nt	nt
O=C(N/N=C/c1ccc(-c2ccc(Cl)c(C(=O)O)c2)o1)c1cc2c(ccc3ccccc32)o1	i	i	i	40µM	i	i
O[C@@H]1C[C@@H](c2nc(-c3ccc(C(F)(F)F)cc3)no2)N(Cc2cccc(OC(F)(F)F)c2)C1	nt	nt	nt	i	nt	nt
O=C1CC(c2ccccc2)N(C(=O)CNC(=O)NC2CCCCC2)CCCCCCN1 (configuration not stated)	nt	nt	nt	i	nt	nt
COc1ccc(Cn2c(C3CCN(C(=O)Cc4ccc(F)cc4)CC3)n[nH]c2=O)cc1	nt	nt	nt	i	nt	nt
CCCSc1nnc2n(C)c(=O)c3c4c(sc3n12)CCC4	?	?	?	i	i	i
CCC(C)(C)NC(=O)CC(NC(N)=O)c1ccccc1C (configuration not stated)	nt	nt	nt	i	nt	nt
CC(C)(C)OC(=O)CNC(=O)c1[nH]cnc1C(=O)NCCCCCNC(=O)OC(C)(C)C	i	23µM	15µM	i	i	i
Cc1ccccc1[C@H]1C[C@@H](O)[C@@H](O)[C@@H]1NS(=O)(=O)c1ccc(C#N)cc1	nt	nt	nt	i	nt	nt
Cc1ccc(CC(=O)N2CCN(c3ccc([N+](=O)[O-])cc3)CC2)cc1	?	?	7.3µM	i	nt	i
COCCCNC(=O)Cc1c(C)c2cc3c(cc2oc1=O)OC(C)(C)CC3	i	26µM	26µM	i	i	i
c1ccc2[nH]c(-c3nn4c(C5CCCCC5)nnc4s3)cc2c1	nt	nt	nt	i	nt	nt
C#CCOCCOCCOCCNc1nc(N2CCN(C(=O)CCCCCCCCCCNC(=O)[C@H]([C@@H](C)CC)n3cc(CCCCCN)nn3)CC2)nc(N2CCN(C(=O)CCCCCCCCCCNC(=O)[C@H](CCCCN)n3cc(CCCC(=O)O)nn3)CC2)n1	i	i	i	nt	-88	i
COc1cc2c(cc1OC)-c1cc3ccc(OC)c(OC)c3c[n+]1CC2	i	5.2µM	5.2µM	i	i	i
C/C(=N\NC(=O)OC(C)(C)C)c1cccc([N+](=O)[O-])c1	i	?	?	i	i	i
O=C1C(=C2CCCCC2)SC(=S)N1Cc1ccco1	?	?	16µM	?	i	i
O=C(NC1CCCCC1)N1Cc2[nH]cnc2C[C@H]1c1nc(-c2cccc([N+](=O)[O-])c2)no1	nt	nt	nt	6.3µM	nt	nt
COCCOCCCNC(=O)c1ccc2nc(C)c(C)nc2c1	nt	nt	nt	i	nt	nt
O=C(Nc1ccccc1O)c1cccc(NC(=O)c2ccco2)c1	i	21µM	13µM	i	i	i
CSc1ccc(S(=O)(=O)NCC(=O)OCC(=O)NCc2cccs2)cc1[N+](=O)[O-]	i	i	i	i	-66	i
COc1ccc(OCC2c3cc(OC)c(OC)cc3CCN2C(=O)COc2ccc(Cl)cc2Cl)cc1 (configuration not stated)	nt	?	16.4µM	i	nt	nt
CCOC(=O)CCNC(=O)N1CCc2c(nc3cc(-c4ccccc4)[nH]n3c2=O)C1	nt	nt	nt	i	nt	nt
CCOC(=O)COC(=O)CNC(=O)c1ccc(C)c(C)c1	nt	nt	nt	i	nt	nt
Cc1ccccc1NC(=O)C1=C(Cl)CCCC1	nt	nt	nt	i	nt	nt
